# From PubChem BioAssay (NCATS)
# A number with no mark means an inactive call. Records with an inconclusive call do not appear. A call without a number means that no potency is given here. Active and inactive are the calls of the source. Calls come from the whole dose curve; as a rule, active = well fitted curve in the direction sought with a large enough effect; inconclusive = small, poorly fitted or top-dose-only effect, or another doubt; inactive = no such curve, though single readings can be large; an effect the other way counts as inactive or inconclusive.
# Legend:
# [1] = molecular target: Glutathione peroxidase 1 (Homo sapiens) (UniProt P07203); experiment: Primary qHTS Assay for Inhibitors of Recombinant Selenoprotein Glutathione Peroxidase 1 (GPX1) (AID 1845191); note: nearly all actives have a fitted effect of over 65% in size
# Chain of Glutathione peroxidase 1 (Homo sapiens) (P07203 whole entry, looked up): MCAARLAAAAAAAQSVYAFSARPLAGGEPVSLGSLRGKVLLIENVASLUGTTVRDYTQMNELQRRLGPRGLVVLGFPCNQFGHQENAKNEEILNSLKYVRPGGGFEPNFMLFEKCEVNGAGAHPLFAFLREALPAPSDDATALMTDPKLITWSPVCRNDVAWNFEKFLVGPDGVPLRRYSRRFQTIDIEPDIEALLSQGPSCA
# How it was run: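 GR-coupled assay: compounds preincubated 30 min at room temperature with GPX1, then reaction started with CHP; final 10 nM GPX1, 1 mM GSH, 0.5 mM CHP, 0.5 mM NADPH, 100 nM GR, 0.01% BSA, pH 7.5 Tris buffer. NADPH fluorescence (340/450 nm) read at 0 and 15 min.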
# [2] = molecular target: Metallo-beta-lactamase type 2 (Klebsiella pneumoniae) (UniProt C7C422); experiment: qHTS to identify inhibitors of the New Delhi Metallo-beta-lactamase (NDM): assay validation screen against the NCATS LOPAC Collection (AID 1794843); note: series mostly up to about 38 µM
# Chain of Metallo-beta-lactamase type 2 (Klebsiella pneumoniae) (C7C422 whole entry, looked up): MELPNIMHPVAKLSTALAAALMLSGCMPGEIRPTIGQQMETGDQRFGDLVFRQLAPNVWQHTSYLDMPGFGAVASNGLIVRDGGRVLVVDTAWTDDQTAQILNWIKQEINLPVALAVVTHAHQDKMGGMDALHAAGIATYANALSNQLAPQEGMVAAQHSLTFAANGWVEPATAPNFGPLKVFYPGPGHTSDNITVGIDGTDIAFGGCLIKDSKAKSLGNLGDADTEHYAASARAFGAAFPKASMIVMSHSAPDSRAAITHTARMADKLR
# How it was run: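 Absorbance at 485 nm from nitrocefin turnover (50 uM solution added), read at plateau, gives the read-out. Compounds in DMSO were incubated first with 2 nM final NDM-1 in pH 7.0 HEPES buffer containing 1 uM ZnSO4 and 0.01% Tween20.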
# [3] = molecular target: Phospholipid hydroperoxide glutathione peroxidase GPX4 (Homo sapiens) (UniProt P36969); experiment: Primary qHTS Assay for Inhibitors of Recombinant Selenoprotein Glutathione Peroxidase 4 (GPX4) (AID 1845192); note: nearly all actives have a fitted effect of over 65% in size
# Chain of Phospholipid hydroperoxide glutathione peroxidase GPX4 (Homo sapiens) (P36969 whole entry, looked up): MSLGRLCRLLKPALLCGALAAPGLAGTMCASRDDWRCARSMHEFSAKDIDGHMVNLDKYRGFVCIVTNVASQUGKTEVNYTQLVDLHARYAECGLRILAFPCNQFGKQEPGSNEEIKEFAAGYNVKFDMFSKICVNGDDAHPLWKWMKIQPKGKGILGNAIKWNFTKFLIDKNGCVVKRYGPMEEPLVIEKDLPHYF
# How it was run: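 GR-coupled assay: recombinant GPX4 preincubated 30 min with compound at room temperature; final 200 nM GPX4, 1 mM GSH, 0.5 mM cumene hydroperoxide, 0.5 mM NADPH, 100 nM GR, 0.01% BSA, pH 7.5 Tris. NADPH fluorescence (340/450 nm) read at 0 and 15 min.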
# [4] = Viability counterscreen for antagonist of constitutive androstane receptor (CAR) against the NCATS DSHEA and TCM libraries (AID 1794837);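 note: compound exposure lasted 24 h before viability reading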
# How it was run: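 Counterscreen performed in a 1536-well qHTS format using HepG2-CYP2B6-hCAR cells; samples titrated in the presence of 48 uM CITCO, with viability measured fluorometrically (405/540 nm) after 24 h.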
# [5] = Viability counterscreen for agonist of constitutive androstane receptor (CAR) against the NCATS DSHEA and TCM libraries (AID 1794838);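 note: cells exposed to compound for 24 h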
# Source text: Assay Development and Screening Technology Laboratory (ADST)
# National Center for Advancing Translational Sciences (NCATS), Rockville, MD
# National Institute of Health (NIH), Bethesda, Maryland
# Dietary Supplements and Natural Products have minor oversight of their safety and efficacy. We assembled a collection of Dietary Supplements and Natural Products (DSNP) as well as Traditional Chinese Medicinal (TCM) Plant extracts, which were screened against an in vitro panel of assays, including a liver cytochrome p450 enzyme panel, CAR/PXR signaling pathways, and P-gp transporter assays, to assess their activity. This pipeline facilitated the interrogation of Natural Product-Drug Interaction (NaPDI) through prominent metabolizing pathways. In addition, we compared the activity profiles of the DSNP/TCM substances with those of an approved drug collection. Many of the approved drugs have well-annotated mechanisms of action (MOA) while the MOAs for most of the DSNP and TCM samples remain unknown. Based on the premise that compounds with similar activity profiles tend to share similar targets or MOA, we clustered the library activity profiles to identify overlap with the NCATS Pharmaceutical Collection to predict the MOAs of the DSNP/TCM substances. Overall, we highlight four significant bioactivity profiles (measured by p-values) as examples of this prediction.
# To this end, we profiled both collections for potential CAR and/or PXR activity, employing a previously published 1536-well qHTS assay.
# PROTOCOL TABLE (as described by Inglese J, Shamu CE and Guy RK. 2007)
# SEQUENCE No. (e.g., 1, 2, 3, etc.); […] (e.g., Cells, Incubation, Reagent, etc.); VALUE; DESCRIPTION.
# 1; Cells; 4 uL; 1536-well white Greiner assay plate.
# 2; Incubation; 5 hours; 37C, 95% humidity, 5% CO2.
# 3; Compounds; 23 nL; Kalypsis pin tool (Wako USA) equipped with 1536-well pin head to transfer to the assay plates.
# 4; Reagent; 1 uL; 0.75 uM PK11195 (final concentration).
# 5; Incubation; 24 hours; 37C, 5% CO2.
# 6; Detection Reagent 1; 1 uL; CellTiter-Fluor (Promega).
# 7; Incubation; 1 hour; 37C, 5% CO2.
# 8; Detector 1; Fluorescence intensity; ViewLux plate reader (excitation 405 nm, emission 540 nm).
# 9; Detection Reagent 2; 4 uL; ONE-Glo Luciferase reagent (Promega).
# 10; Incubation; 30 min; room temperature.
# 11; Detector 2; Luminescence intensity; ViewLux.
# NOTES (numbers refer to Sequence numbers above)
# 1. 4 uL of HepG2-CYP2B6-hCAR cells at 6.25 x 10^5 cells/mL (2,500 cells/well) were dispensed using a Multidrop Combi dispenser in tissue culture-treated 1536-well white assay plates (Greiner Bio-One) in the same culture media, without geneticin and blasticidin included.
# 2. Plates were incubated for 5 hours at 37C, 95% humidity, and 5% CO2 to allow for cell attachment.
# 3. Compounds (final concentrations of most substances ranged from 15.6 nM to 31.9 uM), positive control (for agonist mode: 6-(4-Chlorophenyl)imidazo[2,1-b][1,3]thiazole-5-carbaldehyde O-(3,4-dichlorobenzyl)oxime (CITCO) with a final concentration range 2.8 nM to 92 uM were transferred (23 nL) via pintool (Wako Automation).
# 4. After compound transfer, plates were dispensed with 1 uL of the known hCAR antagonist PK11195 (final concentration of 0.75 uM) in the agonist mode using a BioRAPTR FRDTM.
# 6. 1 uL of CellTiter-Fluor (Promega, Madison, Wisconsin) was added using a BioRAPTR FRDTM.
# 8. Fluorescence intensity (Ex/Em = 405 nm/540 nm) is obtained using the ViewLux plate reader to determine cell viability. […]
# 10. Luminescence intensity is read using the ViewLux detector. […]
# [6] = molecular target: Nuclear receptor subfamily 1 group I member 3 (Homo sapiens) (UniProt Q14994); experiment: Primary qHTS for agonist of constitutive androstane receptor (CAR) against the NCATS DSHEA and TCM libraries (AID 1794839);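 note: HepG2 cells expressing human CAR with a CYP2B6 reporter plus PK11195 antagonist; luciferase reporter luminescence read with ONE-Glo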
# Chain of Nuclear receptor subfamily 1 group I member 3 (Homo sapiens) (Q14994 whole entry, looked up): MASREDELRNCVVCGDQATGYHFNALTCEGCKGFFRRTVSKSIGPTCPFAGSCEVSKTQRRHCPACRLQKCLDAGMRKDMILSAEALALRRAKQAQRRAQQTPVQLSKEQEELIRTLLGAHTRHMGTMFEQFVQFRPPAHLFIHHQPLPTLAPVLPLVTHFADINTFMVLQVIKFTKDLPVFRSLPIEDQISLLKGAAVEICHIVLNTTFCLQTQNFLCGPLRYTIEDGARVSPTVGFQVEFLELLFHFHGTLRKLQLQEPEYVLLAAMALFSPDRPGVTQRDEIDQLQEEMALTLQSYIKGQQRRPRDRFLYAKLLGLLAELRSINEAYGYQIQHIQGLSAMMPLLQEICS
# How it was run: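 Concentration–response screen in HepG2-CYP2B6-hCAR cells under 0.75 µM PK11195; 24 h exposure; luminescent reporter signal with multiplexed fluorescent viability.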
# [7] = HepG2 viability counterscreen (readout 2: ATP content) against the NCATS DSHEA and TCM libraries (AID 1794840);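 note: HepG2 cells exposed to substances for about 24 h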
# How it was run: (§1)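 After HepG2 cells attach for ~4 h, substances are added and incubated ~24 h at 37C, 5% CO2. GF-AFC fluorescence then CellTiter-Glo luminescence give protease and ATP readouts.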
# [8] = HepG2 viability counterscreen (readout 1: protease activity) against the NCATS DSHEA and TCM libraries (AID 1794841);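 note: cells exposed to compounds for about 24 h before the protease read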
# How it was run: as §1
# [9] = molecular target: Luciferin 4-monooxygenase (Photinus pyralis) (UniProt P08659); experiment: Primary firefly luciferase (FLuc) qHTS assay for identification of artifact compounds. (AID 1845220); details: outcome: dose series up to 54.1 µM; note: nearly all actives have a fitted effect of over 60% in size
# How it was run: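 Enzymatic FLuc inhibition assay: compounds pre-exposed to luciferin/ATP (10 uM each) for 15 min, then purified P. pyralis enzyme at 10 nM added. Read-out: luminescence at 5 min.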
# [10] = tested on: Nanoluciferase (engineered Oplophorus gracilirostris luciferase); experiment: Primary Nanoluciferase (NLuc) qHTS assay for identification of artifact compounds. (AID 1845222);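 note: NLuc secreted into diluted conditioned medium of S16 cells; series mostly up to about 54 µM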
# How it was run: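 S16 cell supernatant NLuc, 1:55; cpds qHTS; 15 min RT dark; Nano-Glo substrate 1:100, 5 min; luminescence; Hill fit of % inhibition.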
compound,measurement,setting,value
C[C@H]1[C@H](NC(=O)/C(=N/OC(C)(C)C(=O)O)c2csc(N)n2)C(=O)N1S(=O)(=O)O (stereo in doubt),Potency,[1],inactive
C1CCc2nnnn2CC1,outcome,[2],inactive
same,Potency,[1],inactive
COc1cc2c(cc1O)CC[C@@H]1[C@@H]2CC[C@]2(C)[C@@H](O)CC[C@@H]12,outcome,[2],inactive
same,Potency,[1],inactive
same,Potency,[3],inactive
CC(=O)Nc1c(I)cc(I)c(C(=O)O)c1I,Potency,[1],inactive
CCC(NC(C)C)C(O)c1ccc(O)c(O)c1 (stereo not drawn),outcome,[2],inactive
same,Potency,[1],inactive
O=C(O)c1cc2cc(Cc3cccnc3)ccc2o1,outcome,[2],inactive
same,Potency,[1],inactive
same,Potency,[3],inactive
CCn1cc(C(=O)O)c(=O)c2cnc(N3CCCC3)nc21,"activity, negative = inhibition",[1],-13.1% [at 9.52 µM]
CC[C@H](C)C(=O)O[C@H]1CCC=C2C=C[C@H](C)[C@H](CC[C@@H]3C[C@@H](O)CC(=O)O3)[C@H]21,outcome,[2],inactive
same,Potency,[1],inactive
same,Potency,[3],inactive
O=c1ccc2ccccc2o1,outcome,[4],inactive
same,outcome,[5],inactive
same,outcome,[6],inactive
same,outcome,[7],inactive
same,outcome,[8],inactive
same,Potency,[3],inactive
COc1cc2c(cc1OC)C(=O)C(CC1CCN(Cc3ccccc3)CC1)C2 (stereo not drawn),Potency,[1],inactive
CN(C)CCOc1ccccc1Cc1ccccc1,Potency,[1],inactive
Oc1ccc(O)cc1,outcome,[2],inactive
same,Potency,[1],inactive
same,Potency,[3],inactive
CC(CCc1ccccc1)NCC(O)c1ccc(O)c(C(N)=O)c1 (stereo not drawn),outcome,[2],inactive
same,Potency,[1],inactive
same,Potency,[3],inactive
same,outcome,[9],inactive
same,Potency,[10],inactive
Nc1ccc(C(=O)O)cc1,outcome,[4],inactive
same,outcome,[5],inactive
same,outcome,[6],inactive
same,outcome,[7],inactive
same,outcome,[8],inactive
same,Potency,[1],inactive
CC(C)C[C@H]1C(=O)N2CCC[C@H]2[C@]2(O)O[C@](NC(=O)[C@@H]3C=C4c5cccc6[nH]c(Br)c(c56)C[C@H]4N(C)C3)(C(C)C)C(=O)N12,outcome,[2],inactive
same,Potency,[3],inactive
Nc1cc(Cl)c(NC2=NCCN2)c(Cl)c1,outcome,[2],inactive
same,Potency,[1],inactive
CC(O)(P(=O)(O)O)P(=O)(O)O,Potency,[1],inactive
Nc1nc2ncc(CNc3ccc(C(=O)N[C@@H](CCC(=O)O)C(=O)O)cc3)nc2c(=O)[nH]1,outcome,[4],inactive
same,outcome,[5],inactive
same,outcome,[6],inactive
same,outcome,[7],inactive
C#C[C@]1(O)CC[C@H]2[C@@H]3CCc4cc(OC5CCCC5)ccc4[C@H]3CC[C@@]21C,Potency,[1],inactive
CN1C2CCC1CC(OC(=O)c1c[nH]c3ccccc13)C2 (stereo not drawn),outcome,[2],inactive
same,Potency,[1],inactive
same,Potency,[3],inactive
C/C=C/c1ccc(OC)cc1,outcome,[4],inactive
same,outcome,[5],inactive
same,outcome,[6],inactive
same,outcome,[7],inactive
same,outcome,[8],inactive
same,Potency,[1],inactive
same,Potency,[3],inactive
C[N+]1(CCCCC[N+]2(C)CCCC2)CCCC1,outcome,[2],inactive
same,Potency,[1],inactive
same,Potency,[3],inactive
CCCn1c(=O)[nH]c(=O)c2[nH]cnc21,outcome,[2],inactive
same,Potency,[3],inactive
O=C1CCC(c2ccc(-n3ccnc3)cc2)=NN1,outcome,[2],inactive
same,Potency,[1],inactive
same,Potency,[3],inactive
C[C@@H]1C(=O)NC2=Nc3cccc(Cl)c3CN21,outcome,[2],inactive
same,Potency,[1],inactive
same,Potency,[3],inactive
CCN(CC)C(=O)/C(C#N)=C/c1cc(O)c(O)c([N+](=O)[O-])c1,Potency,[1],inactive
CO/N=C1\CN(c2nc3c(cc2F)c(=O)c(C(=O)O)cn3C2CC2)CC1CN (stereo not drawn),Potency,[1],inactive
C[C@H](O)C(=O)Nc1c(I)c(C(=O)NC(CO)CO)c(I)c(C(=O)NC(CO)CO)c1I,Potency,[1],inactive
CCCC1O[C@@H]2C[C@H]3[C@@H]4CCC5=CC(=O)C=C[C@]5(C)[C@H]4[C@@H](O)C[C@]3(C)[C@]2(C(=O)CO)O1 (stereo partly drawn),outcome,[2],inactive
same,Potency,[1],inactive
OC[C@@H](O)[C@@H](O[C@@H]1O[C@H](CO)[C@H](O)[C@H](O)[C@H]1O)[C@H](O)[C@@H](O)CO,Potency,[1],inactive
N[C@@H](Cc1cnc[nH]1)C(=O)O,outcome,[2],inactive
same,Potency,[1],inactive
same,Potency,[3],inactive
C=CCc1ccc(O)c(OC)c1,outcome,[4],inactive
same,outcome,[5],inactive
same,outcome,[6],inactive
same,outcome,[7],inactive
same,outcome,[8],inactive
same,Potency,[1],inactive
CC1(C)CCC(NC(=O)[C@@H](N)CCC(=O)O)CC1,outcome,[2],inactive
same,Potency,[1],inactive
same,Potency,[3],inactive
COC(=O)[C@@H]1CC2=CC(=O)CC[C@]2(C)[C@@]23O[C@@H]2C[C@@]2(C)[C@@H](CC[C@@]24CCC(=O)O4)[C@H]13,Potency,[1],inactive
